# Data reported in article PMC5540273 (PLoS ONE, 2017).
# Where “and” joins values, the source holds several entries; their conditions need not be identical. Identical values can stand only once. Like-named read-outs stand apart in the source and are kept apart here.
# Experiments:
# TAOK2 = conditions: concentration: 1 μM, replicates: in singlicate; n = 1
# TAOK3 = conditions: concentration: 1 μM, replicates: in singlicate, n = 1
# TBK1 = conditions: concentration: 1 μM, replicates: in singlicate, n = 1
# TEC = conditions: concentration: 1 μM, replicates: in singlicate; n = 1
# TESK1 = conditions: concentration: 1 μM, replicates: in singlicate, n = 1
# TGFBR1 = conditions: n = 1
# TGFBR2 = conditions: concentration: 1 μM, replicates: in singlicate; n = 1
# TIE1 = conditions: concentration: 1 μM, replicates: in singlicate, n = 1
# TIE2 = tested on: T1, TIE2; conditions: concentration: 1 μM, replicates: in singlicate; n = 1
# T1 construct: gene TEK
# TLK1 = conditions: concentration: 1 μM, replicates: in singlicate, n = 1
# [1] = concentration: 1 μM, replicates: in singlicate
# 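Further: KINOMEscan kinase panel screen.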
Structure (SMILES),%Inh (TAOK2),%Inh (TAOK3),%Inh (TBK1),%Inh (TEC),%Inh (TESK1),%Inh (TGFBR1; [1]),%Inh (TGFBR2),%Inh (TIE1),%Inh (TIE2),%Inh (TLK1),%Inh (TGFBR1; 1 µM),%Inh (TAOK3; 1 µM),%Inh (TBK1; 1 µM),%Inh (TESK1; 1 µM),%Inh (TIE1; 1 µM),%Inh (TLK1; 1 µM)
Cc1cccc(Cn2ccn3c(=O)cc(N4CCOCC4)nc23)c1 [GSK2297542],5%,0%,10%,11%,39%,3%,0%,0%,0%,16%,–,–,–,–,–,–
Cc1nnc(-c2ccc(C)c(-c3ccc(C(=O)Nc4ccc(NS(C)(=O)=O)cc4)cc3)c2)o1 [GW702865],0%,0%,10%,0%,11%,0%,0%,0%,0%,0%,–,–,–,–,–,–
O=C(Nc1cccc(-c2nn3ncccc3c2-c2ccnc(Nc3cccc(C(F)(F)F)c3)n2)c1)c1c(F)cccc1F [GSK299495],41%,63%,6%,96.8%,15%,8%,1%,10%,0%,0%,–,–,–,–,–,–
CC(=O)Nc1ccc(COc2ccc(Nc3ccnc4cc(-c5ccccn5)ccc34)cc2)cc1.Cl [GW440148],0%,0%,21%,0%,9%,8%,28%,26%,6%,38%,–,–,–,–,–,–
CNc1ncnc2[nH]ncc12 [SKF-18355],24%,0%,30%,0%,10%,47%,0%,0%,2%,0%,–,–,–,–,–,–
c1ccc(-c2n[nH]cc2-c2ccnc3ccccc23)nc1 [GW271431],0%,0%,12%,0%,20%,–,72%,3%,0%,2%,90.1%,–,–,–,–,–
Cc1c2ccc(N(C)c3ccnc(Nc4cccc(S(N)(=O)=O)c4)n3)cc2nn1Cc1ccccc1.Cl.Cl [GW787226],72%,0%,35%,11%,15%,0%,63%,92.2%,77%,0%,–,–,–,–,–,–
COc1cc2ncn(-c3cc(OCc4sccc4Cl)c(C(N)=O)s3)c2cc1OC [GSK448459],0%,0%,15%,5%,0%,11%,0%,36%,0%,0%,–,–,–,–,–,–
Fc1ccc(-c2ncn(CCCN3CCOCC3)c2-c2cccnc2)cc1 [SB-211743],34%,0%,43%,9%,5%,26%,12%,9%,0%,0%,–,–,–,–,–,–
O=C(NCCCN1CCOCC1)c1cccc(Nc2nccc(Nc3ccc(Oc4ccccc4)cc3)n2)c1 [GW663929],0%,0%,26%,70%,0%,0%,7%,11%,0%,18%,–,–,–,–,–,–
Cc1c(Cn2c(C)nn3c(=O)cc(N4CCOC(C)C4)nc23)cccc1C(F)(F)F (stereo not shown) [GSK2344444],0%,0%,0%,0%,0%,0%,0%,7%,0%,0%,–,–,–,–,–,–
O=C(NOCC1CC1)c1ccc(F)c(F)c1Nc1ccc(I)cc1Cl,0%,0%,0%,0%,4%,0%,0%,0%,0%,3%,–,–,–,–,–,–
Cc1nnc(-c2ccc3ncc(-c4ccc(S(C)=O)cc4)n3c2)o1 (stereo not shown),0%,0%,15%,7%,0%,9%,0%,5%,6%,23%,–,–,–,–,–,–
N#Cc1ccc(-c2cc(-c3c[nH]nc3-c3ccccn3)ccn2)cc1 [GW693028],0%,0%,6%,44%,23%,–,83%,0%,0%,0%,87%,–,–,–,–,–
O=C(NCCNc1ccnc(Nc2ccc(F)cc2)n1)c1cc2ccccc2s1 [GSK1379874],0%,0%,17%,8%,97.2%,7%,0%,0%,0%,0%,–,–,–,–,–,–
NCCNS(=O)(=O)c1ccc(-c2ccnc3[nH]ccc23)cc1 [GSK977617],0%,–,–,0%,–,0%,0%,–,0%,–,–,0% and 2%,27% and 24%,14% and 13%,32% and 23%,36% and 13%
